Screens as filed in PubChem.
The list is not random: actives were taken first. Their share in the collection is about 3%.
PPC-1+TRAIL kill – kills PPC-1 cancer cells in the presence of TRAIL | 220,000 compounds, 0.41% hits | PPC-1 cells + TRAIL, ATPLite viability luminescence | cell killing (% activity), % at 4 µM or 5 µM;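 active means cell killing above 50% in the first pass at 4 µM, then a duplicate retest at 5 µM averaging 50% or more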;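 further: plate controls were cells with TRAIL plus DMSO for no effect and medium-only wells lacking cells for full effect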
SENP8 block-1 – SENP8 protease inhibition | 330,000 compounds, 1.2% hits | AID 2540 | Q96LD8 | inhibition, % at 10 µM | purified SENP8, Z-RLRGG-aminoluciferin cleavage, luminescence; in the data active means inhibition above about 50%
Target sequence (Q96LD8 whole entry, looked up): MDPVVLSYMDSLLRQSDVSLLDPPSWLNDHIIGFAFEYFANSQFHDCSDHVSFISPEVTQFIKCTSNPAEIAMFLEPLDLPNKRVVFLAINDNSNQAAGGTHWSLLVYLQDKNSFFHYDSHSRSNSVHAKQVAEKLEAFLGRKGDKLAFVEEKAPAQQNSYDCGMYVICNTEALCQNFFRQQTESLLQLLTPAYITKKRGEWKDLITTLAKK
SENP7 block – blocks the human protease SENP7 | Q9BQF6 | recombinant SENP7, Z-RLRGG-aminoluciferin luminescence, 40 min | inhibition, % at 5 µM | 330,000 compounds, 1.5% hits | AID 434973;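 active means inhibition above about 50% at the single test dose, limit read from the data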;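 further: plate controls were DMSO with enzyme for no effect and no enzyme buffer wells for full effect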
Target sequence (Q9BQF6 706-1050 limits assumed): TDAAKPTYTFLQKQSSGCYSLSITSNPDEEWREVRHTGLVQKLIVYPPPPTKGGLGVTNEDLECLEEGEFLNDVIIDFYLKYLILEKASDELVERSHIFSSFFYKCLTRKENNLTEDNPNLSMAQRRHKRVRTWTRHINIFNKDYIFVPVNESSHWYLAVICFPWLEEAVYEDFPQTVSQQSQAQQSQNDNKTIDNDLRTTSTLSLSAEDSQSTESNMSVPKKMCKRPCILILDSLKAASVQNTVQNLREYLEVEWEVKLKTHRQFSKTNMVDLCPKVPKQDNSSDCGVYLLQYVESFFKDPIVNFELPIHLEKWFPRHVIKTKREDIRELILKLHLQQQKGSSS
SENP6 inh – SENP6 protease inhibition; Recombinant SENP6 catalytic domain, aminoluciferin luminescence; inhibition, % at 10 µM; 330,000 compounds, 1.8% hits; AID 2599;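 active means inhibition above about 50% at the single tested dose, limit read from the data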;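 further: plate controls were DMSO wells with enzyme for no effect and DMSO wells lacking enzyme for full effect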
SENP8 block-2 – inhibitors of human SENP8 protease; recombinant SENP8, Nedd8 substrate fluorescence; inhibition, % at 20 µM; 360,000 compounds, 0.64% hits; AID 602440; in the data active means inhibition mostly above about 40%, no sharp cut-off; inactive means mostly below about 27%
TRAIL sens C8 – caspase-8 TRAIL sensitization; NB7+C8 cells + TRAIL, ATPlite viability luminescence; inhibition (viability loss, TRAIL sensitization), % at 10 µM; 360,000 compounds, 1% hits; AID 624354;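 active means compounds causing at least 50% loss of cell viability in the single-dose screen, relative to plate controls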
SENP8 confirm – confirmation of human SENP8 protease inhibitors | shares compounds with SENP7 block | inhibition, % at 12.5 µM | Recombinant SENP8, Z-RLRGG-aminoluciferin luminescence, 60 min | 6,200 compounds, 40% hits | AID 488912;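 active means mean inhibition across replicates above about 50%, limit read from the data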
SENP6 confirm – human SENP6 inhibition, confirmed | AID 488915 | shares compounds with SENP7 block | recombinant SENP6, Z-RLRGG-aminoluciferin luminescence | inhibition, % at 12.5 µM | 6,200 compounds, 58% hits
SENP7 confirm – human SENP7 inhibition, confirmed | 6,200 compounds, 69% hits | inhibition, % at 12.5 µM | shares compounds with SENP7 block | recombinant SENP7, Z-RLRGG-aminoluciferin luminescence, 40 min
Casp3 SENP sel – inhibits human caspase-3 in SENP selectivity test | purified caspase-3, Z-DEVD-aminoluciferin luminescence, 60 min | inhibition, % at 12.5 µM | shares compounds with SENP7 block | 6,200 compounds, 60% hits;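 active means mean inhibition above about 50%, limit read from the data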;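 further: plate controls were enzyme with DMSO for no effect and wells without caspase-3 for full effect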
Luc interf – luminescence interference (SENP counter-screen). shares compounds with SENP7 block. Pre-incubated SENP8/Z-RLRGG-aminoluciferin, luciferase luminescence interference. inhibition, % at 12.5 µM. 6,200 compounds, 39% hits;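 active means mean inhibition above about 50% when retested at one dose, limit read from the data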;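 further: plate controls were DMSO wells with completed reaction for no effect and substrate without enzyme for full effect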
Starred values were filed as active, the others as inactive; . = no result shown.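 How the source made its calls, unless noted: active means mean inhibition above about 50% in the one-dose retest (limit read from the data); inactive means the rest.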

SMILES | PPC-1+TRAIL kill | SENP8 block-1 | SENP7 block | SENP6 inh | SENP8 block-2 | TRAIL sens C8 | SENP8 confirm | SENP6 confirm | SENP7 confirm | Casp3 SENP sel | Luc interf
O=C(Nc1ccc(OCc2ccccc2)cc1)c1cccc([N+](=O)[O-])c1 | 11 | -9 | 56* | -4 | 16 | -3 | -7 | -4 | 6 | 5 | -5
CCOc1ccc(N=Nc2c(N)[nH][nH]c2=O)cc1 | 19 | 65* | 72* | 76* | 26 | 20 | 57* | 61* | 90* | 88* | 44
CNS(=O)(=O)c1ccc(NC(=O)c2csc(C)c2)cc1 | . | 3 | 1 | 11 | 11 | -1 | . | . | . | . | .
Nc1c(-c2cccs2)cnc2c(-c3ccc(F)cc3)cnn12 | . | 28 | 69* | 50* | -284 | 61* | 8 | 34 | 48 | 42 | 9
C/C(=N\Nc1nccnc1Cl)c1ccc(O)c(C)c1 | . | 31 | 93* | 54* | -29 | 22 | 43 | 48 | 75* | 76* | 56*
CC1(C)Cc2nc3sc(C(=O)NCCCO)c(N)c3cc2CS1 | 22 | -1 | 7 | 7 | -268 | 0 | . | . | . | . | .
CCc1cc(=O)oc2cc(OC(C)C(=O)N3CC[C@@]4(O)CCCC[C@H]4C3)ccc12 (stereo not given in full) | . | . | . | . | 3 | 0 | . | . | . | . | .
CN(c1ccc(C(=O)Nc2ccc3c(c2)OCO3)cc1)S(C)(=O)=O | 30 | 55* | 79* | 82* | 29 | 9 | 42 | 42 | 74* | 73* | 48
C[C@@H]1CCCCO[C@H](CN(C)C(=O)Cc2ccccc2)[C@@H](C)CN([C@H](C)CO)C(=O)c2cc(N(C)C)ccc2O1 | . | . | . | . | -35 | 16 | . | . | . | . | .
CC(=O)N1CCN(S(=O)(=O)c2cccc(C(=O)NCCc3ccc(Cl)cc3)c2)CC1 | . | -7 | 0 | -10 | -5 | 27 | . | . | . | . | .
c1ccc(-c2ccc(-c3nc(-c4cccnc4)no3)cc2)cc1 | 2 | 90* | 99* | 97* | -17 | 39 | 70* | 71* | 80* | 88* | 35
Brc1ccc(-c2nc(-c3ccncc3)no2)cc1 | . | 13 | 73* | 7 | 22 | 2 | -9 | -2 | 19 | 23 | -1
CC(=O)c1sc(N/N=C\c2ccc(N(C)C)cc2)nc1C | . | 31 | 82* | 77* | -301 | 6 | 20 | 54* | 95* | 48 | 16
Cc1csc(NC(=O)C2COc3ccccc3O2)n1 (stereo not given) | 2 | -1 | 1 | 33 | 14 | 13 | . | . | . | . | .
C/C(=N\NC(=O)c1cc2ccccc2cc1O)c1cccs1 | . | 86* | 89* | 93* | -45 | 53* | 12 | 94* | 101* | 96* | 34
N#Cc1ccc(C(=O)N2CCCC(c3cc(C(=O)NCc4cccnc4)no3)C2)cc1 (stereo not given) | . | . | . | . | 11 | -10 | . | . | . | . | .
O=C(Oc1ccc2ccccc2c1Cl)N1CCCC1 | -14 | 38 | 57* | 73* | 16 | 16 | 48 | 52* | 84* | 53* | 59*
COc1cc(Cl)c(C)cc1NC(=O)c1cc(S(=O)(=O)N(C)C)ccc1N1CCCC1 | 1 | -7 | -4 | 3 | -32 | -6 | . | . | . | . | .
COc1ccc(CCn2c(N)c(C(=O)NCc3ccco3)c3nc4ccccc4nc32)cc1OC | 11 | 38 | 35 | 70* | -315 | 1 | 15 | 10 | 2 | -1 | -1
O=C1CCCN1c1ccc(S(=O)(=O)NCc2ccc(F)cc2)cc1 | . | 3 | 0 | -14 | 5 | 3 | . | . | . | . | .
Clc1ccsc1-c1csc(-c2cccnc2)n1 | 4 | 32 | 45 | 69* | -94 | 18 | 26 | 43 | 82* | 14 | 12
COc1ccc(/C=N/NC(=O)c2ccc[nH]2)cc1 | . | 77* | 88* | 79* | 6 | 21 | 75* | 74* | 95* | 92* | 84*
CCOc1nc(OCC)c2cnn(C)c2n1 | -17 | -10 | 7 | 0 | 10 | 26 | . | . | . | . | .
CCc1ccc(/C=C2\SC(=S)N(CCCC(=O)Nc3ccc(C(=O)O)cc3)C2=O)cc1 | . | 94* | 83* | 92* | 19 | 11 | 93* | 97* | 98* | 77* | 55*
CCCN1CCN(CCCNC(=S)Nc2ccc3nc(N4CCN(CC)CC4)cc(C)c3c2)CC1 | 6 | -6 | -9 | 89* | -327 | -8 | -7 | -7 | 0 | 0 | -10
SMILES | PPC-1+TRAIL kill | SENP8 block-1 | SENP7 block | SENP6 inh | SENP8 block-2 | TRAIL sens C8 | SENP8 confirm | SENP6 confirm | SENP7 confirm | Casp3 SENP sel | Luc interf
O=C(COc1ccc2c3c(c(=O)oc2c1)CCC3)Nc1ccccn1 | . | 38 | 89* | 1 | -242 | 8 | 31 | 28 | 14 | 66* | 19
COc1ccc(NC2=Nc3cccc4cccc2c34)cc1 | 11 | -3 | 8 | 25 | 19 | 15 | . | . | . | . | .
O=C1C(C2=C(O)c3ccccc3C2=O)=Nc2ccccc21 | 17 | 79* | 17 | 89* | 60* | 89* | 14 | 95* | 100* | 60* | 20
CCOC(=O)N1CCN(C(=O)CN(C)S(=O)(=O)c2ccc(OCC)cc2)CC1 | . | -11 | -13 | -2 | 19 | 0 | . | . | . | . | .
CCCc1ccc(OC(=O)c2ccc(O)cc2Cl)cc1 | -15 | 66* | 46 | 61* | 11 | 16 | 58* | 73* | 90* | 23 | 31
CC(=O)Nc1ccc(NC(=O)CC2Nc3cccc4cccc(c34)NC2=O)cc1 (stereo not given) | 10 | 75* | 75* | 93* | -91 | -14 | -3 | -2 | 5 | 4 | -3
C/C(CC(=O)Nc1ccc(Cl)c(Cl)c1)=N\NC(=O)C(=O)N1CCCCC1 | 9 | -3 | 0 | -21 | 1 | -7 | . | . | . | . | .
CCSc1nc(N)nc2c1ncn2C1OC(CO)C(O)C1O (stereo not given) | . | . | . | . | -58 | -2 | . | . | . | . | .
O=C(C[C@@H]1C/C=C\C[C@@H](Cc2ccc(F)cc2)C(=O)OC[C@@H](Cc2ccccc2)NC1=O)N[C@H](CO)Cc1ccccc1 | . | -4 | 11 | 0 | 5 | -4 | . | . | . | . | .
Cc1ccc(-c2nc(-c3cccnc3)no2)cc1 | 26 | 66* | 82* | 81* | 26 | 40 | 72* | 81* | 98* | 86* | 67*
COc1cc(NC(=O)c2ccc(N3CCCC3=O)cc2)cc(OC)c1 | . | 60* | 72* | 70* | 25 | 17 | 46 | 61* | 73* | 84* | 56*
O=C(c1ccc(F)cc1)c1ccc(N2CCCCC2)cc1 | . | -2 | -7 | 18 | -64 | 18 | . | . | . | . | .
COc1ccc(N=Nc2c(C)[nH][nH]c2=O)cc1 | 20 | 36 | 64* | 69* | 31 | 4 | 50* | 52* | 84* | 80* | 53*
